# Screening results (PubChem BioAssay)
# Pf apPOL block = Pf-apPOL DNA polymerase inhibition; Recombinant Pf-apPOL, molecular beacon fluorescence, 1.5 h; inhibition, % at 10 µM; 210,000 tested, 0.25% active; AID 1794808
# mHTT-CaM PPI inh = disrupts binding of mutant huntingtin to calmodulin; inhibition, % at 15 µM; 190,000 tested, 3.6% active; AID 1671202; P42858; AlphaScreen His-mHTT/GST-CaM binding, luminescence;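 also: 0% = both proteins with DMSO and 100% = one protein alone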
# * marks the source's active call; other numbers are inactive results; i = inactive; x = no result given; ! = a repeat was not active. Rows were chosen to be rich in hits. Some 3.6% of all compounds tested hit in one or more screens of this group. Rule as the data show it: active = inhibition above about 50%; inactive = the rest.
SMILES,Pf apPOL block,mHTT-CaM PPI inh
O=C(c1ccccc1)c1cc(F)c(N2CCOCC2)cc1Cl,16,-15
O=C(Cc1ccc(Br)cc1)Nc1cc(Cl)ccc1Cl,-2,0
N#Cc1c(N)nc2sc(C(=O)c3ccc(Cl)cc3)c(N)c2c1-c1ccc(O)cc1,8,83*
O=C(O)c1ccccc1-c1ccc(/C=C/c2cc(C(F)(F)F)[nH]c(=O)n2)o1,-5,3
O=C(Nc1nc2ccccc2s1)c1ccc(S(=O)(=O)N2CCc3ccccc32)cc1,-3,-16
COc1ccc(N2CC(C(=O)Nc3ccccc3C(F)(F)F)CC2=O)cc1 (configuration not stated),3,8
O=C(c1ccncc1)N1CCN(c2[nH]ncc2-c2ccncc2)CC1,-1,-1
CCOc1cc(S(=O)(=O)N2CCN=C2c2ccccc2)ccc1F,7,-3
Cc1cccc(-c2cnc(N3CCC(C(=O)Nc4ccc(F)cc4)CC3)nc2)c1,1,100*
Cc1ccc2nc(NC(=O)c3ccccc3Br)sc2c1,11,-2
COc1ccc2c(c1)CCC/C2=N\OC(=O)c1cc(Cl)ccc1OC,-6,i
CC(NC(=O)CCc1c[nH]c2ccccc12)c1ccccc1 (configuration not stated),-3,4
CCCCSc1nc2c(c(C(F)(F)F)c1C#N)CC(C)CC2 (configuration not stated),x,-88
COc1cccc(CNC(=O)C2CCCN(C(=O)c3ccccc3F)C2)c1 (configuration not stated),-16,25
CCN1c2cc(C)ccc2-n2cccc2C12CCN(C(=O)NCc1ccco1)CC2,-4,84*
Cc1cc(C2CCCN2Cc2cc(Br)ccc2O)no1 (configuration not stated),-6,62*
CCC(=O)c1c(C)c(C)c(C)c(C)c1C,-5,x
COc1ccc(NC(C)=O)cc1NC(=O)Cc1cn(Cc2ccccc2)c2ccccc12,-8,83*
Cc1nc(N)nc(NN=Cc2ccccc2O)n1,-92,x
COCCN1CCC(CNC(=O)C(=O)Nc2ccc3c(c2)OCO3)CC1,-8,-12
COc1cc2c(cc1N)OCO2,x,54*
O=C1OCCN1C(=O)[C@H]1[C@H](c2ccc([N+](=O)[O-])cc2)C(c2ccc(F)cc2)=NN1c1ccccc1,-8,54*
Cc1cc(C(=O)Nc2ccc(S(N)(=O)=O)cc2)n(C)n1,-4,-12
Cc1ccc(S(=O)(=O)c2ccc(Cl)cc2)cc1S(=O)(=O)Nc1ccc(C(=O)O)cc1,3,-2
Nc1nc(NC(=O)c2ccc(F)cc2)nn1-c1ccccc1,65*,0
SMILES,Pf apPOL block,mHTT-CaM PPI inh
COc1ccccc1C(=O)N1CCCN(C2CCN(Cc3ccc(F)cc3)C2=O)CC1 (configuration not stated),-2,15
CC1(C(=O)Nc2ccc(Br)cn2)CC1(Cl)Cl (configuration not stated),11,-4
O=C1OCCN1C(=O)[C@H]1[C@H](c2ccc(Cl)cc2)C(c2ccccc2)=NN1c1ccccc1,-8,-9
COc1ccc(C(C)=O)cc1CSC(=S)N1CCSCC1,-15,x
COc1ccc(Cl)cc1N(CC(=O)Nc1cccc([N+](=O)[O-])c1)S(C)(=O)=O,-3,3
CN(C)CCNc1nc(C2CC2)nc2c1CCC2,4,-8
CN(C1=CC(=O)c2ccccc2C1=O)c1ccccc1,5,60*
COc1ccc(-c2nc3ccccn3c2NC(=O)c2ccc(Cl)c([N+](=O)[O-])c2)cc1,3,49
Nc1ccc2nc(-c3ccc(N)c(Cl)c3)[nH]c2c1,14,66*
Cc1ccnc(Nc2ccc(NCCNC(=O)c3c(F)cccc3F)nn2)c1,-6,100*
COCc1noc(C2CCCCN2CC(=O)NCc2ccccc2)n1 (configuration not stated),-2,5
CCOc1c(O)ccc(C2Oc3ccccc3C3CC(c4cccs4)=NN32)c1[N+](=O)[O-] (configuration not stated),-7,54*
Cn1nc(C(=O)NCc2ccccc2)c2c1CCN(C(=O)c1ccc(Br)o1)C2,-4,16
CCOc1ccc2sc(C=NCc3ccc(F)cc3)c(O)c2c1,2,45
COc1c(S(=O)(=O)n2nnc3ccccc32)ccc(Cl)c1Cl,-7,87*!
CC(C)C(=O)N(C)CC(=O)N1N=C(c2cccn2C)CC1c1ccc(Cl)cc1 (configuration not stated),-7,78*
COc1ccc(-c2c(C(F)(F)F)oc3cc(OC(C)=O)ccc3c2=O)cc1,6,4
CC1=CC(=O)C(C(C)C)=C/C1=N\OC(=O)c1cccc(Br)c1,-4,i
c1ccc(-c2nnc3n2C2(CCCC2)Cc2ccccc2-3)cc1,3,-2
Cc1ccc(-n2nc3cc(N)c(Cl)cc3n2)cc1,7,59*
CCN1CCC(CCNC(=O)C2CCc3sc(C(=O)N4CCCC4)cc3C2)CC1 (configuration not stated),-2,0
COc1ccccc1CN1C(=O)CN(C2CCCC2)C(=O)C1c1ccc(Cl)cc1 (configuration not stated),-9,5
Cc1ccc2c(c1)N(c1ccc(F)c(Cl)c1)C=C(C#N)S2(=O)=O,1,-9
CC1=C(C(=O)Nc2ccc(F)c(F)c2)C(c2cccc([N+](=O)[O-])c2)NC(=O)N1 (configuration not stated),-12,6
O=C(/C=C/c1ccc(-c2ccccc2[N+](=O)[O-])o1)c1ccco1,-4,71*
